# Experimental data: PubChem BioAssay AID1159580 (chemical genetic matrix, 2015)
# “And” between values parts separate entries of the source, which are not always exact repeats. Equal entries are not always repeated. Among all 5,500 compounds or so, about 2,000 (36%) were called active. About 18% were inconclusive and are not listed. No stated cut-off is given here; in the data, active means normalized growth mostly below about 0.91 (no sharp cut-off); inconclusive means no clear call, values can overlap the other calls; inactive means mostly above about 0.92. The list shows a part of the results. The source holds several records for some structures; these can differ, active in one and inactive in another.
# Assay: chemical genetic growth profiling, strain panel (AID 1159580);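 further: tested at 20 µM; growth read once vehicle control cultures reached saturation at 30 °C; 1 = growth at the plate median or of vehicle wells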
# Settings: growth OD
compound,measurement,setting,value
CC[N+](C)(C)c1cccc(O)c1,normalized growth,"S. cerevisiae deletion strains, locus YJR075W, strain HOC1, stronger effect = lower value",0.985 (inactive) and 1.04 (inactive)
same,normalized growth,"S. cerevisiae deletion strains, locus YKL009W, strain mrt4, stronger effect = lower value",1 (inactive)
same,normalized growth,"S. cerevisiae deletion strains, locus YKL068W, stronger effect = lower value",0.985 (inactive)
same,normalized growth,"S. cerevisiae deletion strains, locus YKL085W, strain MDH1 (second series), stronger effect = lower value",1 (inactive)
same,normalized growth,"S. cerevisiae deletion strains, locus YKL085W, strain MDH1, stronger effect = lower value",1 (inactive)
same,normalized growth,"S. cerevisiae deletion strains, locus YKL160W, strain elf1, stronger effect = lower value",1.06 (inactive)
same,normalized growth,"S. cerevisiae deletion strains, locus YKL190W, strain CNB1, stronger effect = lower value",1.01 (inactive)
same,normalized growth,"S. cerevisiae deletion strains, locus YKR001C, strain vps1, stronger effect = lower value",0.97 (inactive)
same,normalized growth,"S. cerevisiae deletion strains, locus YKR026C, strain gcn3, stronger effect = lower value",1 (inactive)
same,normalized growth,"S. cerevisiae deletion strains, locus YKR091W, strain srl3, stronger effect = lower value",1.01 (inactive)
same,normalized growth,"S. cerevisiae deletion strains, locus YLL001W, strain dnm1, stronger effect = lower value",1.06 (inactive)
same,normalized growth,"S. cerevisiae deletion strains, locus YLL026W, stronger effect = lower value",1 (inactive)
same,normalized growth,"S. cerevisiae deletion strains, locus YLL041C, strain sdh2, stronger effect = lower value",1.01 (inactive)
same,normalized growth,"S. cerevisiae deletion strains, locus YLR027C, strain aat2, stronger effect = lower value",1.02 (inactive)
same,normalized growth,"S. cerevisiae deletion strains, locus YLR039C, strain RIC1, stronger effect = lower value",0.993 (inactive)
same,normalized growth,"S. cerevisiae deletion strains, locus YLR058C, strain SHM2, stronger effect = lower value",0.982 (inactive)
same,normalized growth,"S. cerevisiae deletion strains, locus YLR102C, strain apc9, stronger effect = lower value",0.977 (inactive)
same,normalized growth,"S. cerevisiae deletion strains, locus YLR113W, strain HOG1, stronger effect = lower value",0.996 (inactive)
same,normalized growth,"S. cerevisiae deletion strains, locus YLR221C, strain rsa3, stronger effect = lower value",1.03 (inactive)
same,normalized growth,"S. cerevisiae deletion strains, locus YLR258W, strain gsy2, stronger effect = lower value",1.01 (inactive)
same,normalized growth,"S. cerevisiae deletion strains, locus YLR262C, strain YPT6 (second series), stronger effect = lower value",1.05 (inactive)
same,normalized growth,"S. cerevisiae deletion strains, locus YLR262C, strain YPT6, stronger effect = lower value",1 (inactive)
same,normalized growth,"S. cerevisiae deletion strains, locus YLR268W, strain sec22, stronger effect = lower value",0.917 (inactive)
same,normalized growth,"S. cerevisiae deletion strains, locus YLR320W, strain mms22, stronger effect = lower value",1.06 (inactive)
same,normalized growth,"S. cerevisiae deletion strains, locus YLR330W, strain CHS5, stronger effect = lower value",0.992 (inactive)
same,normalized growth,"S. cerevisiae deletion strains, locus YLR342W, strain FKS1 (second series), stronger effect = lower value",1.04 (inactive)
same,normalized growth,"S. cerevisiae deletion strains, locus YLR342W, strain FKS1, stronger effect = lower value",1.02 (inactive)
same,normalized growth,"S. cerevisiae deletion strains, locus YLR357W, strain rsc2, stronger effect = lower value",1.01 (inactive)
same,normalized growth,"S. cerevisiae deletion strains, locus YLR370C, strain arc18, stronger effect = lower value",1.01 (inactive)
same,normalized growth,"S. cerevisiae deletion strains, locus YLR371W, strain rom2, stronger effect = lower value",0.969 (inactive)
same,normalized growth,"S. cerevisiae deletion strains, locus YLR384C, strain iki3, stronger effect = lower value",0.996 (inactive)
same,normalized growth,"S. cerevisiae deletion strains, locus YLR418C, strain cdc73, stronger effect = lower value",0.954 (inactive)
same,normalized growth,"S. cerevisiae deletion strains, locus YML016C, strain PPZ1, stronger effect = lower value",0.992 (inactive)
same,normalized growth,"S. cerevisiae deletion strains, locus YML032C, strain rad52, stronger effect = lower value",0.954 (inactive)
same,normalized growth,"S. cerevisiae deletion strains, locus YML120C, strain ndi1, stronger effect = lower value",1.04 (inactive)
same,normalized growth,"S. cerevisiae deletion strains, locus YML124C, strain tub3, stronger effect = lower value",0.984 (inactive)
same,normalized growth,"S. cerevisiae deletion strains, locus YMR058W, strain fet3, stronger effect = lower value",1.02 (inactive)
same,normalized growth,"S. cerevisiae deletion strains, locus YMR078C, strain ctf18, stronger effect = lower value",0.96 (inactive)
same,normalized growth,"S. cerevisiae deletion strains, locus YMR125W, strain sto1, stronger effect = lower value",1.05 (inactive)
same,normalized growth,"S. cerevisiae deletion strains, locus YMR129W, stronger effect = lower value",1.01 (inactive)
same,normalized growth,"S. cerevisiae deletion strains, locus YMR205C, strain PFK2, stronger effect = lower value",1.04 (inactive)
same,normalized growth,"S. cerevisiae deletion strains, locus YMR223W, strain ubp8, stronger effect = lower value",0.996 (inactive)
same,normalized growth,"S. cerevisiae deletion strains, locus YMR231W, strain pep5, stronger effect = lower value",1 (inactive)
same,normalized growth,"S. cerevisiae deletion strains, locus YMR263W, strain SAP30, stronger effect = lower value",0.993 (inactive)
same,normalized growth,"S. cerevisiae deletion strains, locus YMR307W, strain GAS1, stronger effect = lower value",0.956 (inactive) and 1.04 (inactive)
same,normalized growth,"S. cerevisiae deletion strains, locus YNL067W, strain RPL9B, stronger effect = lower value",0.975 (inactive)
same,normalized growth,"S. cerevisiae deletion strains, locus YNL071W, strain lat1, stronger effect = lower value",1.02 (inactive)
same,normalized growth,"S. cerevisiae deletion strains, locus YNL128W, strain TEP1, stronger effect = lower value",0.991 (inactive)
same,normalized growth,"S. cerevisiae deletion strains, locus YNL153C, strain GIM3, stronger effect = lower value",0.982 (inactive)
same,normalized growth,"S. cerevisiae deletion strains, locus YNL175C, strain NOP13, stronger effect = lower value",0.999 (inactive)
same,normalized growth,"S. cerevisiae deletion strains, locus YNL183C, strain NPR1, stronger effect = lower value",0.95 (inactive)
same,normalized growth,"S. cerevisiae deletion strains, locus YNL197C, strain WHI3, stronger effect = lower value",1 (inactive)
same,normalized growth,"S. cerevisiae deletion strains, locus YNL209W, strain ssb2, stronger effect = lower value",1.01 (inactive)
same,normalized growth,"S. cerevisiae deletion strains, locus YNL224C, strain SQS1, stronger effect = lower value",1.02 (inactive)
same,normalized growth,"S. cerevisiae deletion strains, locus YNL233W, strain BNI4, stronger effect = lower value",0.979 (inactive)
same,normalized growth,"S. cerevisiae deletion strains, locus YNL248C, strain rpa49, stronger effect = lower value",1.07 (inactive)
same,normalized growth,"S. cerevisiae deletion strains, locus YNL250W, strain rad50, stronger effect = lower value",0.982 (inactive)
same,normalized growth,"S. cerevisiae deletion strains, locus YNL271C, strain bni1, stronger effect = lower value",0.977 (inactive)
same,normalized growth,"S. cerevisiae deletion strains, locus YNL298W, strain CLA4, stronger effect = lower value",0.979 (inactive)
same,normalized growth,"S. cerevisiae deletion strains, locus YNL307C, strain MCK1, stronger effect = lower value",0.973 (inactive)
same,normalized growth,"S. cerevisiae deletion strains, locus YNL322C, strain KRE1 (second series), stronger effect = lower value",1.02 (inactive)
same,normalized growth,"S. cerevisiae deletion strains, locus YNL322C, strain KRE1, stronger effect = lower value",0.993 (inactive)
same,normalized growth,"S. cerevisiae deletion strains, locus YNR049C, strain mso1, stronger effect = lower value",1.01 (inactive)
same,normalized growth,"S. cerevisiae deletion strains, locus YNR052C, strain pop2, stronger effect = lower value",0.984 (inactive)
same,normalized growth,"S. cerevisiae deletion strains, locus YOL006C, strain TOP1, stronger effect = lower value",0.948 (inactive)
same,normalized growth,"S. cerevisiae deletion strains, locus YOL012C, strain htz1",0.664 (inactive)
same,normalized growth,"S. cerevisiae deletion strains, locus YOL147C, strain pex11, stronger effect = lower value",0.982 (inactive)
same,normalized growth,"S. cerevisiae deletion strains, locus YOR001W, strain rrp6, stronger effect = lower value",0.951 (inactive)
same,normalized growth,"S. cerevisiae deletion strains, locus YOR061W, strain CKA2, stronger effect = lower value",0.989 (inactive)
same,normalized growth,"S. cerevisiae deletion strains, locus YOR069W, strain VPS5, stronger effect = lower value",0.986 (inactive)
same,normalized growth,"S. cerevisiae deletion strains, locus YOR070C, strain gyp1, stronger effect = lower value",1 (inactive)
same,normalized growth,"S. cerevisiae deletion strains, locus YOR080W, strain dia2, stronger effect = lower value",1 (inactive)
same,normalized growth,"S. cerevisiae deletion strains, locus YOR083W, strain WHI5 (second series), stronger effect = lower value",0.991 (inactive)
same,normalized growth,"S. cerevisiae deletion strains, locus YOR083W, strain WHI5, stronger effect = lower value",1.05 (inactive)
same,normalized growth,"S. cerevisiae deletion strains, locus YOR106W, strain vam3, stronger effect = lower value",1.05 (inactive)
same,normalized growth,"S. cerevisiae deletion strains, locus YOR136W, strain idh2, stronger effect = lower value",0.986 (inactive)
same,normalized growth,"S. cerevisiae deletion strains, locus YOR144C, strain elg1, stronger effect = lower value",0.979 (inactive)
same,normalized growth,"S. cerevisiae deletion strains, locus YOR184W, strain ser1, stronger effect = lower value",0.955 (inactive)
same,normalized growth,"S. cerevisiae deletion strains, locus YOR231W, strain MKK1, stronger effect = lower value",0.997 (inactive)
same,normalized growth,"S. cerevisiae deletion strains, locus YOR265W, strain rbl2, stronger effect = lower value",1.01 (inactive)
same,normalized growth,"S. cerevisiae deletion strains, locus YOR270C, strain vph1, stronger effect = lower value",1.07 (inactive)
same,normalized growth,"S. cerevisiae deletion strains, locus YOR290C, strain snf2, stronger effect = lower value",1.04 (inactive)
same,normalized growth,"S. cerevisiae deletion strains, locus YOR316C, strain cot1, stronger effect = lower value",0.975 (inactive)
same,normalized growth,"S. cerevisiae deletion strains, locus YPL051W, strain arl3, stronger effect = lower value",1.04 (inactive)
same,normalized growth,"S. cerevisiae deletion strains, locus YPL055C, strain LGE1, stronger effect = lower value",1.01 (inactive) and 1.17 [resistant] (active)
same,normalized growth,"S. cerevisiae deletion strains, locus YPL078C, strain atp4, stronger effect = lower value",1.06 (inactive)
same,normalized growth,"S. cerevisiae deletion strains, locus YPL106C, strain sse1, stronger effect = lower value",1.02 (inactive)
same,normalized growth,"S. cerevisiae deletion strains, locus YPL240C, strain hsp82, stronger effect = lower value",1.01 (inactive)
same,normalized growth,"S. cerevisiae deletion strains, locus YPL241C, strain CIN2, stronger effect = lower value",1 (inactive) and 1.01 (inactive)
same,normalized growth,"S. cerevisiae deletion strains, locus YPL256C, strain CLN2, stronger effect = lower value",0.981 (inactive)
same,normalized growth,"S. cerevisiae deletion strains, locus YPR119W, strain clb2, stronger effect = lower value",0.992 (inactive)
same,normalized growth,"S. cerevisiae deletion strains, locus YPR141C, strain kar3, stronger effect = lower value",0.96 (inactive)
same,normalized growth,"S. cerevisiae deletion strains, locus YPR163C, strain tif3, stronger effect = lower value",0.97 (inactive)
same,normalized growth,"S. cerevisiae deletion strains, locus YPR167C, strain met16, stronger effect = lower value",0.979 (inactive)
same,normalized growth,"S. cerevisiae deletion strains, strain wtn01, stronger effect = lower value",0.937 (inactive)
same,normalized growth,"S. cerevisiae strains, strain wild type, stronger effect = lower value",0.996 (inactive)
